# Measured values as given in PubChem BioAssay (Tox21).
# Inconclusive results are not listed. Where a call stands in place of a potency, no number is given. The source holds several records for some structures; these can differ, active in one and inactive in another. Activity calls are given as the source filed them. Calls follow the shape of the dose curve; as a rule, active = well fitted inhibition curve with a large enough effect in the repeat runs; inconclusive = weak or mixed curves, or effect the other way; inactive = no such curve, though single readings can be large or run the other way.
# Biological target: Nuclear receptor ROR-gamma (Homo sapiens) (UniProt P51449)
# Experiment: qHTS assay to identify small molecule antagonists of the retinoid-related orphan receptor gamma (ROR-gamma) signaling pathway (AID 1159521; also: nearly all actives have a fitted effect of over 50% in size)
# Conditions: Tet-on RORgamma CHO cells, RORE-luciferase, 16 h; series mostly up to 92.4 µM
# In short: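 Readout: ONE-Glo luciferase luminescence, 30 min at room temperature. System: Tet-on RORγ CHO, RORE-LUC. Sequence: compound 2 h, doxycycline 1 uM final, 16 h at 37 C.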
# Potency is read from the fitted curve at half-maximal effect.
row,Compound,Potency
1,CC1=CC(=O)CC(C)(C)C1,2.5 µM (active) and inactive
2,Clc1cccc(Cl)c1NC1=NCCN1,inactive
3,CC1(C)C(=O)N(Cl)C(=O)N1Cl,inactive
4,CCCCCCCC(=O)O,inactive
5,O=C1O[C@H]([C@H](O)CO)C(O)=C1O,inactive
6,CS(=O)(=O)c1ccc(Cl)cc1,inactive
7,OB(O)O,inactive
8,CC(=O)OCc1ccc2c(c1)OCO2,inactive
9,CCCCCCCCCCCCCC(=O)O,inactive
10,CC1(C)[C@@H](O[C@H]2O[C@H](C(=O)O)[C@@H](O)[C@H](O)[C@H]2O[C@@H]2O[C@H](C(=O)O)[C@@H](O)[C@H](O)[C@H]2O)CC[C@]2(C)[C@H]3C(=O)C=C4[C@@H]5C[C@@](C)(C(=O)O)CC[C@]5(C)CC[C@@]4(C)[C@]3(C)CC[C@@H]12,inactive
11,Cc1ccncc1,inactive
12,O=Cc1ccc(CO)o1,inactive
13,CC(=O)Nc1ccc(CC(=O)O)cc1,inactive
14,COc1cc(NC(=O)CC(C)=O)c(OC)cc1Cl,inactive
15,CC(COCC(C)OC(=O)c1ccccc1)OC(=O)c1ccccc1 (centres undefined),inactive
16,CC(C)c1ccc(C(C)C)cc1,inactive
17,CCN(CC)CCNC(=O)c1ccc(N)cc1,inactive
18,O=C(NCC1CCCCN1)c1cc(OCC(F)(F)F)ccc1OCC(F)(F)F (centres undefined),inactive
19,C[n+]1ccn(CCO)c1,inactive
20,C=CC(=O)NCOCCCC,inactive
21,O=[N+]([O-])c1cc(C(F)(F)F)ccc1Cl,inactive
22,CCCCC(=O)O,inactive
23,C1CCCNCC1,inactive
24,COc1ccc2cc3[n+](cc2c1OC)CCc1cc2c(cc1-3)OCO2,inactive
